# According to PubChem BioAssay AID624296 (National Center for Advancing Translational Sciences (NCATS), 2012):
# The whole screen tested about 350,000 compounds, of which about 9,900 (2.8%) were called active. Roughly 15% stayed inconclusive and do not appear here. The list comes from a sample in which actives are over-represented; it also holds similar structures and randomly drawn compounds. Unmarked numbers belong to inactive results. The call rests on the fitted dose curve; in most records, active means well fitted activation curve with a large enough effect; inconclusive means small, poorly fitted or top-dose-only effect; inactive means no such curve, though single readings can be large or run the other way.
# Assay: A quantitative high throughput screen for small molecules that induce DNA re-replication in MCF 10a normal breast cells. Further: nearly all actives have a fitted effect of over 50% in size. On activity, positive = re-replication: % of control where 0% means no effect.
# Settings: MCF 10A DNA re-replication, Hoechst nuclear intensity, 48 h; series mostly up to 46.1 µM; activity, positive = re-replication: at the top concentration
# Source text: H Molecular Libraries Probe Production Network [MLPCN]
# NIH Chemical Genomics Center [NCGC]
# Assay Provider: Melvin DePamphilis, NICHD, NIH
# Eukaryotic cells normally restrict genome duplication to once per cell division. When this process is aberrant, DNA re-replication occurs when cells reinitiate DNA replication before the first round of replication is complete. DNA re-replication induces the DNA damage response, arrests cell proliferation, and triggers apoptosis. The cell cycle components cyclin A, Cdt-1, Cdc6 and geminin are critical regulators of this process and their misregulation results in DNA re-replication in normal and cancer cells. To identify compounds that induce re-replication in normal cells, an image-based assay was used to measure DNA content of nuclei, as detected by the fluorescent DNA binding dye, Hoechst. Cell nuclei were imaged by a fluorescence scanning plate imager and compounds that induce DNA re-replication were identified by the increase of nuclei with elevated fluorescence intensity
# For screening, 250 cells in 5 uL/well were dispensed into black clear 1536-well plates (Aurora) using a solenoid-based dispenser. Following transfer of 23 nL compound or DMSO vehicle by a pin tool, the plates were incubated 48 hr at 37 C and 5% CO2. After addition of 1 uL/well Hoescht stain, the plates were incubated 40 min at 37 C, 5% CO2 and total intensity of fluorescent objects (nuclei) were enumerated by an Acumen Explorer Ex3 (TTP LabTech) fluorescence scanning plate imager (405 nm excitation, 500-530 nm emission).
# Keywords: NIH Roadmap, MLPCN, MLI, MLSMR, qHTS, NCGC, DNA replication, cancer
# Potency means the concentration at half of the fitted maximal effect.
Compound,Potency,"activity, positive = re-replication [%]"
CC(=O)c1sc(N/N=C/c2ccc(C(C)C)cc2)nc1C,13 µM (active),–
CC(C)(C)OC(=O)C[C@H]1C/C=C\C[C@@H](CC(=O)N[C@H](CO)Cc2ccccc2)C(=O)NC[C@@H](c2ccccc2)OC1=O,–,-0.905
CCOCCCNC(=O)c1cc2c(=O)n3ccccc3nc2s1,–,0.195
O=C(/C=C/c1ccccc1[N+](=O)[O-])NCC1CCCO1 (centres undefined),–,-7.26
CCc1ccc(CNC(=O)C2CC(=O)N(CCc3ccc(C)cc3)C2)cc1 (centres undefined),–,-6.43
Cc1ccccc1-c1ccc(Nc2ccc(C(=O)N3CCOCC3)cc2)nn1,–,-1.59
Cc1cc(NC(=O)CSc2nc3cc(Cl)ccc3c(=O)n2Cc2ccco2)no1,18.4 µM (active),–
COc1cc(NS(=O)(=O)c2ccc(N=Cc3c(C)[nH]n(-c4ccccc4)c3=O)cc2)nc(OC)n1,–,4.18
CN(c1ccccc1)S(=O)(=O)c1cc(C(=O)N2CCN(c3ncccn3)CC2)ccc1Cl,20.6 µM (active),–
O=C1C[C@@H]2c3c(cccc3CN1Cc1ccccc1)C[C@@H](O)[C@H]2O,–,-8.32
Cc1cc(OCCCC(=O)Nc2cc(S(=O)(=O)N3CCOCC3)ccc2N2CCOCC2)ccc1Cl,–,-5.32
Cc1cccc(NC(=O)c2sc3nc(N4CCOCC4)c4c(c3c2N)CCCC4)c1,2.91 µM (active),–
O=C(OCC(=O)N1CCCCCC1)c1ccc(Br)c(S(=O)(=O)N2CCOCC2)c1,–,1.89
Cn1nc(C(=O)OCC(=O)N(Cc2ccccc2)C(C)(C)C)c2ccccc2c1=O,–,6
CC(=O)Nc1ccc(SC[C@H](Cc2ccccc2)N2CC[C@@H](C)CCC2=O)cc1,–,1.91
Cc1ccc(C)c(C(=O)COC(=O)Cn2[nH]c(=O)c3ccccc3c2=O)c1,–,5.4
CCN(CC)c1ccc(/C=N/Nc2nc(C)cc(C)n2)c(O)c1,18.4 µM (active),–
COc1ccc(Nc2oc(-c3ccccc3Cl)nc2C#N)cc1,2.59 µM (active),–
COCCNC(=O)c1ccc2nc(Cc3ccc(OC)c(OC)c3)oc2c1,3.26 µM (active),–
CCOC(=O)c1c(C)[nH]c(C)c1S(=O)(=O)N(C)CC(=O)Nc1ccccc1C,–,-2.08
O=C(OCC(=O)N1CCc2ccccc21)c1ccc([N+](=O)[O-])cc1,–,0.345
O=C(O)/C=C/C(=O)Nc1ccc(F)cc1F,–,18.2
CC(=O)c1ccc(NC(=O)c2sc3nc4n(c(=O)c3c2C)CCCCC4)cc1,–,13.7
Cc1occc1C(=O)Nc1cccc(S(=O)(=O)N2CCOCC2)c1,–,3.03
CCC1=C(C(=O)OC)C(c2cc(OC)ccc2OC)C(C#N)=C(N)O1 (centres undefined),–,5.44

Compound,Potency,"activity, positive = re-replication [%]"
Cc1ccc(CN2C(=O)N/C(=C/c3cc(C)n(-c4ccccn4)c3C)C2=O)cc1,–,3.85
Cc1cc(Cl)ccc1OCCCC(=O)NCc1ccncc1,–,2.15
CCOC(=O)Cc1csc(SCC(=O)Nc2ccc(C)cc2F)n1,–,2.76
Cc1ccc(OCCC(=O)Nc2ccc(S(=O)(=O)Nc3nccs3)cc2)cc1,–,8.62
O=C(O)c1ccc(Cn2cnc3c(=S)nc[nH]c32)cc1,–,0.877
CCOc1ccccc1Nc1nnc(SCC(=O)NCC2CCCO2)s1 (centres undefined),–,4.59
O=C1OC(Cc2ccccc2)C(c2ccccc2)C1=O (centres undefined),–,11.9
COc1ccc(CCC(=O)N2CCN(S(=O)(=O)c3ccc(OC)cc3)CC2)cc1,–,-1.3
O=C1CCCc2c1nc(-c1cccc(Cl)c1)n2O,1.46 µM (active),–
CC(CN1CCOCC1)OC(=O)c1ccc(Cl)cc1Cl (centres undefined),–,0.31
O=C(O)c1ccc([N+](=O)[O-])cc1Sc1ccsc1,–,5.85
COc1ccc(OC)c(Cc2cnc3nc(N)nc(N)c3c2C)c1,–,15.9
CCN(CC)c1ccc(NC(=O)CN2C(=O)NC3(CCc4ccccc43)C2=O)cc1 (centres undefined),–,-1.6
Cc1cc(N/N=C\c2ccc(Br)cc2)nc(-n2nc(C)cc2C)n1,18.4 µM (active),–
CN(c1ccc(OCC(=O)O)cc1)S(=O)(=O)c1ccc2ccccc2c1,–,-2.95
O=C(CN1C(=O)c2ccccc2C1=O)NCc1ccc(C(=O)O)cc1,–,-0.0938
CN(C(=O)Cn1nnc(-c2ccc(F)cc2)n1)C1CCS(=O)(=O)C1 (centres undefined),–,10.4
CN1CCN(C(=O)C2=C[C@H](c3ccc4c(c3)OCO4)C[C@H](OCc3ccc(CO)cc3)O2)CC1,8.2 µM (active),–
O=C(/C=C/c1cn(-c2ccccc2)nc1-c1ccc2c(c1)OCCO2)NCCCN1CCOCC1,–,10
CCOc1ccccc1NC(=O)CCc1ccc(C)o1,–,-0.239
COc1cc(OC)cc(C(=O)NC(C(=O)N2CCC2)C(C)C)c1 (centres undefined),–,1.77
Cc1nc2cc(C(F)(F)F)ccc2n1CCNc1nc(-c2cc(Cl)c(N)c(Cl)c2)cs1,23.1 µM (active),–
COc1cc(/C=C/C(=O)OCC(=O)NCCCc2ccccc2)ccc1O,–,6.85
CN1CCN(c2ccc(NC(=O)c3cc(Cl)c4c(c3)OCCO4)cc2)CC1,–,-2.46
COc1ccc(S(=O)(=O)N2CCOCC2)cc1NC(=O)c1ccc(OCC(C)C)c(OC)c1,–,-3.94

Compound,Potency,"activity, positive = re-replication [%]"
CCOc1ccccc1/C=N/Nc1nc2ccccc2o1,–,1.17
O=C(NCCc1ccc(F)cc1)c1ccc(S(=O)(=O)N2CCCCC2)cc1,–,11.5
CC1(C)CC(=O)C=C(c2cccc3c2Oc2ccccc2S3)C1,–,20.6
Cc1ccc(NC(=O)NC2CCCCC2)cc1S(=O)(=O)N1CCOCC1,–,0.463
CCS(=O)(=O)Nc1cccc(-c2cc(-c3ccccc3)c3cc(C)ccc3n2)c1,14.6 µM (active),–
Cc1ccc(C)c(NC(=O)COC(=O)c2nn(C)c(=O)c3ccccc23)c1,–,-0.108
Cc1cc(NCc2ccco2)n2c(nc3ccccc32)c1C#N,16.4 µM (active),–
C=CCn1c(SCc2c(C)noc2C)nc2sc3c(c2c1=O)CCC(C)C3 (centres undefined),3.66 µM (active),–
N#Cc1ccc(CN2CCN(CC(=O)Nc3ccccc3C(=O)NC3CC3)CC2)cc1,–,-1.12
CC(C)(C)OC(=O)C[C@@H]1C/C=C\C[C@@H](CC(=O)N(CCO)Cc2ccccc2)C(=O)N[C@H](Cc2ccccc2)COC1=O,20.6 µM (active),–
O=C(CSc1ccc(/C=N/NC(=O)c2cccc(F)c2)o1)Nc1ccccc1,–,-3.18
Cc1ccccc1N1CCN(C(=O)c2cccnc2)CC1,–,1.77
CC1=CC(C)(C)Nc2ccc(OC(=O)CN3C(=O)C4CCCCC4C3=O)cc21 (centres undefined),7.31 µM (active),–
Cc1ccc(C(CC(=O)O)NC(=O)c2ccc(S(=O)(=O)N3CCCC3)cc2)cc1 (centres undefined),–,-3.45
COc1ccc(-c2cc3ncccc3cn2)cc1,–,11.1
CCOC(=O)/C(C#N)=C/c1ccc(OCC(=O)Nc2ccccc2)c(OC)c1,–,10.1
COc1ccc(/C=N/NC(=O)c2ccc3c(c2)OCCO3)c(OC)c1,–,9.16
COc1ccc(-c2n[nH]c(C)c2-c2ccccc2OC)c(O)c1,–,8.35
COC(=O)c1sc(NC(=O)COC(=O)C2CCC2)c(C(=O)OC)c1C,–,1.46
C#CCOCCOCCOCCNc1nc(N2CCN(C(=O)Cn3cc(CCCCN)nn3)CC2)nc(N2CCN(C(=O)[C@H](CCCCN)n3cc(CCC(=O)O)nn3)CC2)n1,–,2.8
COc1ccc(C2(c3ccc(OC)cc3)NC(=O)N(CC(=O)Nc3cc(C)on3)C2=O)cc1,–,18.8
CC(=O)c1c(N2CCOCC2)nc(=S)n(Cc2ccccc2)c1C,–,-6.16
CCC1([N+](=O)[O-])COC(c2ccc(C)cc2)OC1 (centres undefined),–,-3.51
COc1ccccc1CNC(=O)c1ccc(Cl)c(S(=O)(=O)N2CCCC2)c1,–,14.6
CC(OC(=O)CN1C(=O)COc2ccccc21)C(=O)NCc1ccc(F)cc1 (centres undefined),–,-13.3

Compound,Potency,"activity, positive = re-replication [%]"
CCOC(=O)C1CCN(CC(=O)Nc2ccc(OC)c(S(=O)(=O)N3CCCCC3)c2)CC1,–,-0.144
CC1CCCCC12NC(=O)N(CC(=O)N1CCN(c3ccccc3)CC1)C2=O (centres undefined),–,0.565
COc1ccc(CCNC(=O)COC(=O)Cc2cccc(F)c2)cc1,–,2.75
Cc1ccc(-c2nn(-c3ccccc3)cc2/C=C2\SC(=S)N(CCCCCC(=O)O)C2=O)o1,18.4 µM (active),–
CC(=O)Nc1ccc(N2CCOCC2)c(C(=O)Nc2cccc(C)c2)c1,–,0.446
Cc1ccc(-n2c(=O)c(C#N)cc3c(=O)n4ccccc4nc32)cc1C,10.3 µM (active),–
Nc1nonc1-n1nnc(C(=O)N/N=C/c2ccccc2O)c1CN1CCCC1,–,12.2
Cc1[nH][nH]c(=O)c1N=Nc1ccccc1,–,1.74
CCCN=C1N(C)C[C@@H]2[C@@H]3C(=O)N(Cc4ccccc4)C(=O)[C@@H]3[C@](C)(C(=O)OC)N12,–,1.39
COc1ccc2[nH]c3c(c2c1)CCN1C(=O)C(CC(=O)NCc2cccc(C(F)(F)F)c2)C[C@H](C(=O)N2CCOCC2)[C@@]31C (some centres undefined),–,-13.4
COC(=O)c1cn(C(=O)c2ccc(Cl)cc2)c2ccccc12,–,-2.16
CN(CC(=O)Nc1ccc(OC(F)F)cc1)S(=O)(=O)/C=C/c1ccccc1,–,-0.819
COc1ccc(CCNC(=O)COC(=O)c2cnc(Cl)c(Cl)c2)cc1,–,8.58
Cc1c(NC(=O)C(C)OC(=O)c2ccccc2O)c(=O)n(-c2ccccc2)n1C (centres undefined),–,-8.76
Cc1ccc(S(=O)(=O)N2CCN(C(=O)c3cc(S(=O)(=O)N4CCOCC4)ccc3F)CC2)cc1,–,9.74
Cn1c(=O)c2c(ncn2CC(=O)N2CCN(c3ccccc3)CC2)n(C)c1=O,–,0.0795
COc1ccc(C(=O)N(C)Cc2ccc(OC)c(OC)c2OC)cc1S(=O)(=O)N1CCOCC1,–,-7.11
O=C(CN1C(=O)NC2(CCCCCC2)C1=O)NCc1ccc(F)cc1,–,-0.62
Cc1ccc(C(=O)NNC(=O)c2ccc3c(c2)OCCO3)cc1,–,9.08
Cc1ccccc1-n1c(C)cc(/C=N/NC(=O)c2ccc(CN3CCOCC3)cc2)c1C,–,4.86
COc1ccc(Cl)cc1NC(=O)C1CC(=O)N(c2ccc(F)cc2)C1 (centres undefined),–,-12.6
COc1ccc(-c2nc(CS(=O)CC(=O)NCc3ccccn3)c(C)o2)cc1 (centres undefined),–,-0.718
CCOc1ccc(NC(=O)CN(C)C(=O)c2cccc(S(=O)(=O)N3CCCC3)c2)cc1OCC,–,-0.541
C=CCn1c(SCC(=O)NCC2CCCO2)nc2sc(C)c(C)c2c1=O (centres undefined),–,0.828
